Measured values published in PubChem BioAssay AID602393 (Broad Institute, 2012).
The campaign covered roughly 350,000 compounds. About 7,000 (2%) were called active. The list comes from a sample in which actives are over-represented; it also holds similar structures and randomly drawn compounds. Values without a mark were called inactive. No stated cut-off is given here; in the data, active means activation above about 40%; inconclusive means no clear call, values can overlap the other calls; inactive means below that.

Experiment: raisers of Bmi1 knock-in reporter signal – mouse ES cells, Bmi1 luciferase knock-in, single point, esBAF inhibitor project, primary screen (AID 602393);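 further: 0% = median of the plate's neutral control wells and 100% = double that signal; a rise in the Bmi1 reporter signal indicates esBAF inhibition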
Details: 24 h, at 12.5 µM, active compounds read high, 100% = twice the neutral-well signal

Row | SMILES | reporter increase
1 | COc1ccc(Nc2oc(-c3ccccc3Cl)nc2C#N)cc1 | 11.5%
2 | CCOC(=O)c1oc2ccccc2c1NC(=O)c1cccs1 | -0.529%
3 | CCc1ccc(NC(=O)Cn2ncn3c(cc4ccccc43)c2=O)cc1 | -6.55%
4 | CCCN(C)C[C@@H]1Oc2cc(C#Cc3ccc(F)cc3)ccc2S(=O)(=O)N([C@H](C)CO)C[C@H]1C | -2.93%
5 | CCS(=O)(=O)n1nc(-c2ccccc2)nc1SCc1ccccc1 | 45.9% (active)
6 | CC(C)NC(=O)Nc1ccc2c(c1)C(=O)N(C)[C@@H]1CC[C@H](CC(=O)NCC3CCCCC3)O[C@@H]1CO2 | 7.05%
7 | Oc1[nH]c2ccc(Br)cc2c1N=Nc1nn[nH]n1 | 6.07%
8 | Cc1cc(C)c(C)c(S(=O)(=O)N2CCN(C(=O)c3ccc4c(=O)n5c(nc4c3)CCC5)CC2)c1C | -1.07%
9 | Cc1ccc(S(=O)(=O)NCC(=O)Nc2ccc3c(c2)OCCO3)cc1 | -6.84%
10 | Cc1ccc(-c2nc3ccc(Br)cn3c2Cc2ccccc2C(F)(F)F)cc1 | 58.8% (active)
11 | O=C(NC(=S)NC1CCCCC1)c1ccc(Cl)cc1 | 92.1% (active)
12 | Cc1nn(Cc2ccc(Cl)c(Cl)c2)c(C)c1NC(=O)c1cc(C2CC2)on1 | 7.59%
13 | Cc1ccc(Cc2nc(-c3cccc(C)c3)no2)cc1 | 60.8% (active)
14 | CCC(=O)N1C[C@@H](C)[C@H](OC)CN(C)C(=O)c2ccc(NC(=O)C3CCOCC3)cc2OC[C@@H]1C | -3.82%
15 | CCN1[C@@H]2Cn3c(ccc(-c4cccnc4)c3=O)[C@H]1[C@@H](C(=O)NC1CCCCC1)[C@@H]2CO | -4.32%
16 | O=C(NCCc1ccccc1)c1cccc(NC(=O)c2ccccc2)c1 | 42.6% (active)
17 | COc1ccccc1/C=C/C(=O)NC(=S)N1CCOCC1 | 44.4% (active)
18 | O=C(O)CSc1nnc(-c2ccc3c(c2)OCO3)n1-c1ccccc1 | 19.1%
19 | O=C(C[C@@H]1C[C@@H]2c3cc(NS(=O)(=O)c4ccc(F)cc4)ccc3O[C@@H]2[C@H](CO)O1)N1CCCCC1 | -3.2%
20 | COc1ccccc1S(=O)(=O)N[C@@H]1CC[C@@H](CCNC(=O)C2CCCCC2)O[C@@H]1CO | -1.9%
21 | COc1ccc(Nc2cc(Sc3ccc(OC)cc3)ncn2)cc1 | 13.3%
22 | CC(C)NC(=O)N[C@@H]1CC[C@H](CCn2cc(-c3ccccc3)nn2)O[C@H]1CO | 1.66%
23 | COCC(=O)N1C[C@H]2[C@@H](c3ccccc31)[C@@H](CO)N2Cc1ccccc1 | -3.85%
24 | COc1cccc(C(=O)Nc2ccc3c(c2)C(=O)N(C)C[C@@H](OC)[C@@H](C)CN(C)[C@@H](C)CO3)c1 | 1.2%
25 | CO[C@H]1CN(C)C(=O)c2cc(NC(C)=O)ccc2OC[C@H](C)N(C(=O)C2CC2)C[C@H]1C | -2.16%
